In PubChem BioAssay (NCATS):
Records with an inconclusive call do not appear. Calls of active or inactive are those of the source. Unless noted, the call rests on the fitted dose curve; in most records, active means well fitted curve in the direction sought with a large enough effect; inconclusive means small, poorly fitted or top-dose-only effect, or another doubt; inactive means no such curve, though single readings can be large; an effect the other way counts as inactive or inconclusive.

assay: HTS Assay for Allosteric Antagonists of the Human D2 Dopamine Receptor: Hit Validation in HTRF (AID 624455); details: Cells stably expressing D1 dopamine receptor, inhibition mode; series mostly up to 46.1 µM; activity, negative = inhibition: at the top concentration; further: potency means the concentration at half of the fitted maximal effect;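 further: stable D1 dopamine receptor cell line scored for blocking the D1 response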; on activity, negative = inhibition: on the % scale 0 is the no-effect control and ±100 the full control effect
Summary of the method: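 Hit validation in cells stably expressing the D1 dopamine receptor, run in HTRF format. Compounds were tested for their ability to inhibit the D1-mediated response.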

Structure (SMILES) | activity, negative = inhibition | Potency
CCOC(=O)N1CCC(=C2c3ccc(Cl)cc3CCc3cccnc32)CC1 | 6.23% (inactive) | –
O=c1n(CCCN2CCN(c3cccc(Cl)c3)CC2)nc2ccccn12 | 7.88% (inactive) | –
CCN(CC)CCCC(C)Nc1ccnc2cc(Cl)ccc12 (stereo unspecified) | 10.8% (inactive) | –
NCCCC(N)(C(=O)O)C(F)F (stereo unspecified) | -3.5% (inactive) | –
Cc1ccc(N(CC2=NCCN2)c2cccc(O)c2)cc1 | -3.07% (inactive) | –
CC(C[N+](C)(C)C)OC(N)=O (stereo unspecified) | 2.13% (inactive) | –
CCCCNc1cc(C(=O)O)cc(S(N)(=O)=O)c1Oc1ccccc1 | -4.82% (inactive) | –
O=c1[nH]cnc2[nH]ncc12 | -6.24% (inactive) | –
Nc1ccc(S(=O)(=O)Nc2ccnn2-c2ccccc2)cc1 | 1.06% (inactive) | –
NNCCc1ccccc1 | 3.21% (inactive) | –
CC(C)NCC(O)COc1ccc(COCCOC(C)C)cc1 (stereo unspecified) | 3.3% (inactive) | –
N[C@@H]1CONC1=O | -7.12% (inactive) | –
OC(CN1CCC(Cc2ccc(F)cc2)CC1)c1ccc(Cl)cc1 (stereo unspecified) | 6.72% (inactive) | –
Cc1cnc(NC(=O)C2=C(O)c3ccccc3S(=O)(=O)N2C)s1 | -1.69% (inactive) | –
NC(N)=NC(=O)c1nc(Cl)c(N)nc1N | 5.71% (inactive) | –
NC[C@H](O)c1ccc(O)c(O)c1 | – | 0.291 µM (active)

Structure (SMILES) | activity, negative = inhibition | Potency
CC(C)C[C@H](NC(=O)[C@@H](O)[C@H](N)Cc1ccccc1)C(=O)O | -80.5% (inactive) | –
Clc1cccc(Cl)c1NC1=NCCN1 | 2.77% (inactive) | –
Cc1cn[nH]c1 | -1.53% (inactive) | –
C[C@]12CCC(=O)C=C1CC[C@@H]1[C@@H]2[C@@H](O)C[C@@]2(C)[C@H]1CC[C@]2(O)C(=O)CO | -4.33% (inactive) | –
CCn1cc(C(=O)O)c(=O)c2cc(F)c(N3CCNC(C)C3)c(F)c21 (stereo unspecified) | 1.27% (inactive) | –
O=C(Nc1nc2ccccc2n1CCN1CCOCC1)c1cccc([N+](=O)[O-])c1 | 3.46% (inactive) | –
C1COC(NC(C2CC2)C2CC2)=N1 | -2.68% (inactive) | –
O=NN(CCCl)C(=O)NCCCl | 2.48% (inactive) | –
Cc1oncc1C(=O)Nc1ccc(C(F)(F)F)cc1 | 6.35% (inactive) | –
N=c1nc(N2CCCCC2)cc(N)n1O | 8.5% (inactive) | –
CN1CCN(CCCN2c3ccccc3Sc3ccc(C(F)(F)F)cc32)CC1 | -7.29% (inactive) | –
Nc1nc2c(ncn2COCCO)c(=O)[nH]1 | 1.42% (inactive) | –
CC(C)(Sc1ccc(CCN(CCCCC2CCCCC2)C(=O)NC2CCCCC2)cc1)C(=O)O | -1.4% (inactive) | –
CCOC(=O)C1=C[C@]2(CC)CCCN3CCc4c(n1c1ccccc41)[C@@H]32 | 6.91% (inactive) | –
OC(CCN1CCCCC1)(c1ccccc1)C1CC2C=CC1C2 (stereo unspecified) | -3.28% (inactive) | –
O=C1CCc2cc(OCCCCc3nnnn3C3CCCCC3)ccc2N1 | 9.66% (inactive) | –

assay: Cytotoxicity counterscreen for NFkB agonists and antagonists (AID 624476); details: NFkB reporter cell line viability counterscreen; series mostly up to 46.1 µM; activity change, negative = cytotoxicity: at the top concentration;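 further: cells exposed to compound for 48 hours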; further: potency means the concentration at half of the fitted maximal effect; on activity change, negative = cytotoxicity: on the % scale 0 is the no-effect control and ±100 the full control effect

Structure (SMILES) | activity change, negative = cytotoxicity | Potency
OC(CN1CCC(Cc2ccc(F)cc2)CC1)c1ccc(Cl)cc1 (stereo unspecified) | -11.1% (inactive) | –
CC(C)C[C@H](NC(=O)[C@@H](O)[C@H](N)Cc1ccccc1)C(=O)O | -14% (inactive) | –
C[C@]12CCC(=O)C=C1CC[C@@H]1[C@@H]2[C@@H](O)C[C@@]2(C)[C@H]1CC[C@]2(O)C(=O)CO | 3.27% (inactive) | –
O=C(Nc1nc2ccccc2n1CCN1CCOCC1)c1cccc([N+](=O)[O-])c1 | -3% (inactive) | –
Cc1oncc1C(=O)Nc1ccc(C(F)(F)F)cc1 | -5.61% (inactive) | –
CC(C)(Sc1ccc(CCN(CCCCC2CCCCC2)C(=O)NC2CCCCC2)cc1)C(=O)O | – | 23.5 µM (active)

assay: qHTS Assay for Identification of Small Molecule Agonists for NFkB Signaling Pathway. (AID 624478); details: NFkB pathway reporter cell assay, agonist mode, cells co-stimulated with 10 pM TNF alpha; series mostly up to 46.1 µM; activation: at the top concentration; further: 0% is about no effect
Summary of the method: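 NFkB-bla ME-180 cells carry a beta-lactamase reporter. They received compound plus TNF alpha at 10 pM final (its EC50) for 5 h at 37 C. Reporter activity was read as 460/530 nm emission ratio after 2 h LiveBLAzer substrate loading.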

Structure (SMILES) | activation
OC(CN1CCC(Cc2ccc(F)cc2)CC1)c1ccc(Cl)cc1 (stereo unspecified) | 0.36% (inactive)
CC(C)C[C@H](NC(=O)[C@@H](O)[C@H](N)Cc1ccccc1)C(=O)O | -0.691% (inactive)
C[C@]12CCC(=O)C=C1CC[C@@H]1[C@@H]2[C@@H](O)C[C@@]2(C)[C@H]1CC[C@]2(O)C(=O)CO | -3.1% (inactive)
O=C(Nc1nc2ccccc2n1CCN1CCOCC1)c1cccc([N+](=O)[O-])c1 | -1.18% (inactive)
Cc1oncc1C(=O)Nc1ccc(C(F)(F)F)cc1 | -1.75% (inactive)
CC(C)(Sc1ccc(CCN(CCCCC2CCCCC2)C(=O)NC2CCCCC2)cc1)C(=O)O | 2.98% (inactive)

assay: qHTS Assay for Identification of Small Molecule Antagonists for NFkB Signaling Pathway. (AID 624479; calls by dose curve; further: potency means the concentration at half of the fitted maximal effect; on activity change, negative = inhibition: on the % scale 0 is the no-effect control and ±100 the full control effect); details: NFkB pathway reporter cell assay, antagonist mode; series mostly up to 38.3 µM; activity change, negative = inhibition: at the top concentration

Structure (SMILES) | activity change, negative = inhibition | Potency
OC(CN1CCC(Cc2ccc(F)cc2)CC1)c1ccc(Cl)cc1 (stereo unspecified) | -26.2% (inactive) | –
CC(C)C[C@H](NC(=O)[C@@H](O)[C@H](N)Cc1ccccc1)C(=O)O | -14.1% (inactive) | –
C[C@]12CCC(=O)C=C1CC[C@@H]1[C@@H]2[C@@H](O)C[C@@]2(C)[C@H]1CC[C@]2(O)C(=O)CO | -33.6% (inactive) | –
O=C(Nc1nc2ccccc2n1CCN1CCOCC1)c1cccc([N+](=O)[O-])c1 | – | 2.66 µM (active)
Cc1oncc1C(=O)Nc1ccc(C(F)(F)F)cc1 | -5.76% (inactive) | –
CC(C)(Sc1ccc(CCN(CCCCC2CCCCC2)C(=O)NC2CCCCC2)cc1)C(=O)O | – | 21.1 µM (active)

assay: Cell Proliferation Assay against the TMD8 Cell Line (AID 651645); details: TMD8 DLBCL cell line proliferation/viability; at 46.1 µM (top of the series) unless noted;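 further: cells exposed to compound for 48 h before reading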
Summary of the method: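 500 TMD8 cells/well, RPMI + Glutamax, no phenol red, 5% FBS; cpd added immediately; 48 h, 37C, 5% CO2; CellTiter-Glo, luminescence. Controls: DMSO = 100%, bortezomib 9.2 uM final = 0%.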

Structure (SMILES) | viability (% of control) [%]
OC(CN1CCC(Cc2ccc(F)cc2)CC1)c1ccc(Cl)cc1 (stereo unspecified) | 74
CC(C)C[C@H](NC(=O)[C@@H](O)[C@H](N)Cc1ccccc1)C(=O)O | 89.3
C[C@]12CCC(=O)C=C1CC[C@@H]1[C@@H]2[C@@H](O)C[C@@]2(C)[C@H]1CC[C@]2(O)C(=O)CO | 65.6
O=C(Nc1nc2ccccc2n1CCN1CCOCC1)c1cccc([N+](=O)[O-])c1 | 77.2
Cc1oncc1C(=O)Nc1ccc(C(F)(F)F)cc1 | 54
CC(C)(Sc1ccc(CCN(CCCCC2CCCCC2)C(=O)NC2CCCCC2)cc1)C(=O)O | 92.1
